One assay deals with Staphylococcus aureus. Nature of the assay: Antibacterial activity against Staphylococcus aureus MRSA ATCC 43300 (CO-ADD:GP_020); MIC in CAMBH media using NBS plates, by Resazurin F(560/590). To be noted: Concentration 20 uM, ASSAY_TEST Inhibition of Bacterial Growth, detection method Resazurin, Fluorescence (ex560/em590), MEDIA CAMHB, plate type 384well, CORNING #3640, time 18 hr. Type of assay: functional.

The subject of a further assay is Acinetobacter baumannii. Put plainly: Antibacterial activity against Acinetobacter baumannii ATCC 19606 (CO-ADD:GN_034); MIC in CAMBH media using NBS plates, by Resazurin F(560/590). Type of assay: functional. The following applies: Concentration 20 uM, ASSAY_TEST Inhibition of Bacterial Growth, detection method Resazurin, Fluorescence (ex560/em590), MEDIA CAMHB, plate type 384well, CORNING #3640, time 18 hr. In general terms: Alamar Blue is a resazurin reagent that responds to reducing activity.

In another assay the test system is Escherichia coli. Put plainly: Antibacterial activity against Escherichia coli ATCC 25922 (CO-ADD:GN_001); MIC in CAMBH media using NBS plates, by Resazurin F(560/590). To be noted: Concentration 20 uM, ASSAY_TEST Inhibition of Bacterial Growth, detection method Resazurin, Fluorescence (ex560/em590), MEDIA CAMHB, plate type 384well, CORNING #3640, time 18 hr. Format: functional.

For the next assay, the system named is Klebsiella pneumoniae. To be noted: Concentration 20 uM; ASSAY_TEST Inhibition of Bacterial Growth; detection method Absorption (OD600); MEDIA CAMHB; plate type 384well; NBS; CORNING #3640; time 18 hr.
In a further assay the test system is Candida albicans. To be noted: 20 µM.
The subject of the next assay is Cryptococcus neoformans. The following applies: Concentration 20 uM; ASSAY_TEST Inhibition of Fungal Growth; detection method Resazurin; Absorption (OD600-OD570); plate type 384well; NBS; CORNING #3640.

The values that follow come from ChEMBL document CHEMBL4296182, “CO-ADD screening of NIH NCI Diversity Set V”.

The structures appear in SMILES notation. For part of these data: Results with a measured potency or affinity are listed apart.

As to `Oc1nc(S)ncc1Oc1ccc(Cl)cc1Cl`, the Inhibition in the assay with Staphylococcus aureus is 8.02%; in the assay on Acinetobacter baumannii it was 11.12%; in the assay on Escherichia coli it was 2.19%; in the assay on Klebsiella pneumoniae, 10.84%; in the assay with Candida albicans, 6.27%; in the assay on Cryptococcus neoformans, -6.95%.

As for `O=c1c2ccccc2ncn1-c1ccc(Cl)cc1`, the Inhibition is 11.71% in the assay with Staphylococcus aureus; -18.47% in the assay on Acinetobacter baumannii; 12.96% in the assay with Escherichia coli; 4.73% in the assay on Klebsiella pneumoniae; 3.91% with Candida albicans; -12.39% in the assay on Cryptococcus neoformans.

As for `S=c1c2nc[nH]c2ncn1CCSC1=NC=NC2=NC=NC21` (centres undefined), the Inhibition in the assay on Staphylococcus aureus was 4.54%; with Acinetobacter baumannii it was -14.19%; in the assay on Escherichia coli it was 7.44%; in the assay with Klebsiella pneumoniae, 7.27%; with Candida albicans it was 5.38%; in the assay with Cryptococcus neoformans, -9.8%.

Take `Cc1cccc(NC2=C(C#N)C(=O)NC3(CCCC3)S2)c1`: the Inhibition in the assay with Staphylococcus aureus was -0.83%; in the assay on Acinetobacter baumannii it was -3%; with Escherichia coli, -9.49%; in the assay on Klebsiella pneumoniae it was 8.76%; in the assay on Candida albicans, 11%; in the assay on Cryptococcus neoformans, 1.34%.

As to `CCC(=Cc1ccc(CC)cn1)CC`, the Inhibition in the assay with Staphylococcus aureus was 5.02%; with Acinetobacter baumannii, -14.68%; with Escherichia coli, 4.35%; in the assay with Klebsiella pneumoniae, 10.54%; with Candida albicans it was 0.05%; in the assay on Cryptococcus neoformans, -5.56%.

In the case of `COc1ccc(NC2=CC(=S)NC(C)(C)C2)cc1`, the Inhibition with Staphylococcus aureus was 11.18%; in the assay with Acinetobacter baumannii, -15.84%; in the assay on Escherichia coli, 12.98%; with Klebsiella pneumoniae, 4.99%; in the assay on Candida albicans it was 2.09%; with Cryptococcus neoformans, -8.08%.

In the case of `NC(CSC1(c2cccc3ccccc23)c2ccccc2-c2ccccc21)C(=O)O` (centres undefined), the Inhibition with Staphylococcus aureus is 9.31%; in the assay on Acinetobacter baumannii, -6.6%; in the assay on Escherichia coli, 9.55%; in the assay with Klebsiella pneumoniae it was 13.19%; with Candida albicans, 7.56%; in the assay with Cryptococcus neoformans, -2.74%.

For the molecule `CCCOc1ccc(-c2nc(-c3ccc(N)cc3)cs2)cc1`, the Inhibition in the assay with Staphylococcus aureus is 6.42%; in the assay with Acinetobacter baumannii it was 13.93%; in the assay on Escherichia coli it was 2.89%; with Klebsiella pneumoniae it was 4.45%; in the assay with Candida albicans it was 5.55%; with Cryptococcus neoformans it was -3.2%.

`CCCCSc1[nH]cnc2nncc1-2`: the Inhibition is -2.6% in the assay with Staphylococcus aureus; -0.75% with Acinetobacter baumannii; 12.29% in the assay on Escherichia coli; -0.95% with Klebsiella pneumoniae; 4.01% in the assay with Candida albicans; -16.47% in the assay on Cryptococcus neoformans.

Turning to `Cc1ccc(Cl)cc1NC(=O)c1cc2ccccc2cc1O`, the Inhibition was 5.29% with Staphylococcus aureus; -8.92% in the assay with Acinetobacter baumannii; 15.86% in the assay with Escherichia coli; 12.1% in the assay on Klebsiella pneumoniae; 4.11% in the assay with Candida albicans; -7.39% with Cryptococcus neoformans.

Regarding `CC(=O)Nc1nc(C)c(CCCOc2ccc([N+](=O)[O-])cc2)c(O)n1`, the Inhibition was 4.87% with Staphylococcus aureus; 9.03% in the assay with Acinetobacter baumannii; 5.24% in the assay on Escherichia coli; 2.35% in the assay with Klebsiella pneumoniae; 3.22% with Candida albicans; -1.34% in the assay on Cryptococcus neoformans.

As to `CCCNC(=O)Nc1ccc(C)cc1C`, the Inhibition is 1.69% with Staphylococcus aureus; 10.44% with Acinetobacter baumannii; -6.23% in the assay with Escherichia coli; 17.61% in the assay with Klebsiella pneumoniae; 5.41% in the assay on Candida albicans; -2.02% in the assay on Cryptococcus neoformans.

Take `O=[N+]([O-])c1ccccc1/C=C/C=N/N=C/c1ccccc1O`: the Inhibition is 0.05% with Staphylococcus aureus; -15.14% with Acinetobacter baumannii; 9.06% in the assay on Escherichia coli; 2.2% in the assay on Klebsiella pneumoniae; 2.43% in the assay on Candida albicans; 3.86% in the assay on Cryptococcus neoformans.

Consider `Cc1nc2ccc(Cl)cn2c1[N+](=O)[O-]`, for which the Inhibition is 1.58% in the assay with Staphylococcus aureus; 13.48% in the assay with Acinetobacter baumannii; -8.75% with Escherichia coli; 13.85% with Klebsiella pneumoniae; 5.38% in the assay with Candida albicans; -3.42% with Cryptococcus neoformans.

Take `Cc1ccc2c(c1)c1ccc3c(c1n2C)C(=O)C=CC3=O`: the Inhibition with Staphylococcus aureus is 2.62%; in the assay with Acinetobacter baumannii, -23.42%; in the assay on Escherichia coli, 6.78%; with Klebsiella pneumoniae, 6.78%; in the assay on Candida albicans, 22.6%; in the assay with Cryptococcus neoformans, 22.59%.

On to `COc1ccc(C2C3=C(COC3=O)Oc3cc4c(cc32)OCO4)cc1OC` (centres undefined), for which the Inhibition in the assay with Staphylococcus aureus was 25.54%; in the assay on Acinetobacter baumannii, -8.11%; with Escherichia coli it was 12.52%; in the assay on Klebsiella pneumoniae it was 17.02%; with Candida albicans, 0.53%; with Cryptococcus neoformans, -1.21%.

With `Cc1ccc(/N=N/c2ccc(N)cc2C)c(S(N)(=O)=O)c1`, the Inhibition with Staphylococcus aureus was -7.58%; with Acinetobacter baumannii, -6.13%; in the assay on Escherichia coli it was 2.58%; with Klebsiella pneumoniae, 0.06%; in the assay with Candida albicans it was 2.21%; in the assay with Cryptococcus neoformans, -0.55%.

With `COc1cc(C(O)c2nc3ccccc3s2)cc(OC)c1OC` (centres undefined), the Inhibition with Staphylococcus aureus is 9.75%; in the assay with Acinetobacter baumannii, -15.16%; in the assay on Escherichia coli, 6.66%; in the assay with Klebsiella pneumoniae, 12.12%; in the assay on Candida albicans, 9.5%; in the assay with Cryptococcus neoformans, -12.06%.

In the case of `CCOc1ccc(NC(=O)N(O)C2(C#N)CCCCC2)cc1`, the Inhibition is 13.16% in the assay on Staphylococcus aureus; 8.44% with Acinetobacter baumannii; 2.02% in the assay with Escherichia coli; 18.05% with Klebsiella pneumoniae; 5.54% in the assay with Candida albicans; -2.32% in the assay with Cryptococcus neoformans.

With `CCOC(=O)Nc1c(Cl)n(C)c(=O)n(C)c1=O`, the Inhibition in the assay on Staphylococcus aureus was -8.24%; in the assay on Acinetobacter baumannii, 9.75%; with Escherichia coli, -16.55%; in the assay with Klebsiella pneumoniae, 17.7%; in the assay with Candida albicans, 6.3%; with Cryptococcus neoformans, 20.83%.

On to `CCOC(=O)/C(=N\O)C1=CSC2=NNC(C)(C)N12`, for which the Inhibition is 3.63% in the assay with Staphylococcus aureus; -13.67% with Acinetobacter baumannii; 6.92% in the assay on Escherichia coli; 9.3% in the assay on Klebsiella pneumoniae; 5.91% with Candida albicans; -6.65% in the assay on Cryptococcus neoformans.

Take `O=C(O)CSc1ccc(NC(=O)Nc2ccccc2F)cc1`: the Inhibition is 18.21% in the assay with Staphylococcus aureus; 6.88% with Acinetobacter baumannii; 2.53% in the assay with Escherichia coli; 17.8% with Klebsiella pneumoniae; -1.57% with Candida albicans; -6.03% with Cryptococcus neoformans.

As for `Cc1nnc(-n2cccc2)s1`, the Inhibition is 4.2% in the assay with Staphylococcus aureus; -10.69% in the assay with Acinetobacter baumannii; 7.04% with Escherichia coli; -0.01% in the assay with Klebsiella pneumoniae; 2.45% in the assay on Candida albicans; -10.77% in the assay with Cryptococcus neoformans.

Regarding `COc1ccc2c3c([nH]c2c1)[C@H]1C[C@H]2[C@H](C[C@@H](O)[C@H](OC)[C@H]2CO)CN1CC3`, the Inhibition in the assay on Staphylococcus aureus is 17.92%; in the assay on Acinetobacter baumannii, 7.85%; in the assay with Escherichia coli it was -1.49%; in the assay on Klebsiella pneumoniae, 7.11%; with Candida albicans, -0.63%; in the assay on Cryptococcus neoformans, -8.29%.

What is called Inhibition is the change of the read-out against control, counted positive when it falls.
